This note sets out measurements from PubChem BioAssay (NCI).

SMILES strings stand for the structures. This is part of a sample that, as a whole, favours compounds with a hit. Of some 83,000 tested, about 20% had one in any assay.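 Cells were grown in 96-well plates and exposed to the test compound at a single concentration for 48 hours; results are reported as percent growth, with values below 10 considered active.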 Active and inactive are the calls of the source.

The subject of one experiment is UO-31 renal. In words: NCI-60 one-dose screen, 48 h (100 = growth as untreated, 0 = no growth, -100 = all killed). The conditions noted are these: 10 µM unless noted.
`CCc1oc2ccccc2c1C(=O)c1cc(I)c(O)c(I)c1`: the growth was 80% (inactive).
The same measure, in the same setting: in the case of `COc1cccc2nc(Nc3cccc(NC(=O)c4cc(N5CCOCC5)cc(C(F)(F)F)c4)c3)ccc12` it was 42.3% (inactive); in that of `FC(F)(F)c1ccc(/C=N/Nc2nnc3n2N=C(c2ccc(Cl)cc2)CS3)cc1`, 39.7% (inactive).
On the same count and under the same terms, the figure for `Nc1nc2ccc([C@@H]3Nc4ccc5[nH]ncc5c4[C@H]4[C@H]5CCC(C5)[C@H]43)cc2s1` is 30.4% (inactive); for `C/C=C(\C)C(C(=O)NC1CCCCC1)N(C(=O)C1CCc2cc(F)ccc2O1)c1ccc([N+](=O)[O-])cc1` (stereo not drawn) it is 69.1% (inactive); for `COc1cc(C2Nc3ccccc3S2)cc(CN2CCOCC2)c1O` (stereo not drawn) it is 45.6% (inactive).
On to `C#CCNC(=S)N/N=C(\C)c1ccccn1`, for which the growth was -13.9% (active).
The same measure, in the same setting: the figure for `COc1cc2nccc(Oc3ccc(NC(=O)C4(C(=O)Nc5c(F)cc(F)cc5F)CC4)cc3)c2cc1Oc1ccc(N)cn1` is 45.3% (inactive).
Regarding `COc1ccc2c(c1)CCCC21C(=O)Nc2ccccc21` (stereo not drawn), the growth is 82.4% (inactive).
Same read-out and setting: in the case of `CCCCCCCCCC1=NC(C)(C)CN1C(C)(C)CO` it was 56.8% (inactive).
Take `CCN(CC)CCCC(C)Nc1cnc(C(=O)Nc2cc(C)cc3cccnc23)cn1` (stereo not drawn): the growth is 63.3% (inactive).
The same measure, in the same setting: the figure for `C/C(CC(=O)NNc1ccc([N+](=O)[O-])cc1)=N\Nc1ccc([N+](=O)[O-])cc1` is 40% (inactive).
Still for that read-out and setting: the figure for `COc1ccc2c(c1)CCCC21C(=O)Nc2c(Cl)cccc21` (stereo not drawn) is 82.8% (inactive).
The same measure, in the same setting: the figure for `CCN(CC)CCCNc1cccc2c(C)cc(OC)nc12` is 56.9% (inactive).
`Cc1nn(-c2ccc(Cl)cc2)c(=O)n1CCN1CCOCC1`: the growth was 66% (inactive).
On the same count and under the same terms, the figure for `CCN(C(=O)Nc1cccc2ccccc12)c1ccccc1` is 73% (inactive); for `CCCCCCCCCCC(C(O)c1ccccc1)N1CCCCC1` (stereo not drawn) it is -1.17% (active); for `CC1CN(CCCOC(=O)Nc2ccc(Cl)cc2)CCN1C(C)(C)C` (stereo not drawn) it is 82.9% (inactive).
Consider `Cc1ccc(/C=C/C(=N/N=C(N)N)c2ccccc2)cc1`, for which the growth is 21.7% (inactive).
In the case of `O=C(Nc1ccc(Br)cc1)Nc1ccccc1Cl`, the growth is 58.9% (inactive).
Same read-out and setting: the figure for `CC1C2CCC(C2)C1COCCOCCO` (stereo not drawn) is 98.7% (inactive).
As to `O=C1Cc2c([nH]c3ccc([N+](=O)[O-])cc23)-c2ccccc2N1`, the growth was 4.74% (active).
The same measure, in the same setting: in the case of `CCN(CC)CCCC(C)Nc1cnc(C(=O)Nc2ccc(Cl)c3cccnc23)cn1` (stereo not drawn) it was 23.8% (inactive); in that of `CC(=O)c1nn(-c2ccccc2)/c(=N\N=C\c2coc3ccc(F)cc3c2=O)s1`, 69.6% (inactive); in that of `Cc1c(O)c(=O)n(-c2ccccc2)n1C`, 79.6% (inactive).
On the same count and under the same terms, the figure for `CSC(=S)N/N=C(\C)c1ccccn1` is -0.858% (active); for `CN1CCN(Cc2ccc(NC(=O)c3cncc(C#Cc4cnc5cccnn45)c3)cc2C(F)(F)F)CC1` it is 0.419% (active).
On the same count and under the same terms, in the case of `O=C1c2ccccc2C(=O)c2c1oc1ccc3ccccc3c21` it was 61% (inactive); in that of `CN(C)c1ccc(/C=N/Nc2nnc3n2N=C(c2ccc(Cl)cc2)CS3)cc1`, 74.9% (inactive).
For the compound `C#CC[C@@H]1C[C@]2(C)[C@H]3CC=C4[C@H]5CC(C)(C)CC[C@]5(C(=O)NCCCCN)CC[C@@]4(C)[C@]3(C)CC[C@H]2C(C)(C)[C@H]1OC(C)=O`, the growth was -44.3% (active).
In the case of `COc1ccc(C(=O)C(CN(C)C)c2ccccc2)cc1` (stereo not drawn), the growth was -18.7% (active).
Take `C#CC[C@@H]1C[C@]2(C)[C@H]3CC=C4[C@H]5[C@@H](C)[C@H](C)CC[C@]5(C(=O)NCCCCCCCCN)CC[C@@]4(C)[C@]3(C)CC[C@H]2C(C)(C)[C@H]1OC(C)=O`: the growth is 67.2% (inactive).
Still for that read-out and setting: in the case of `CCCCNCC(O)c1cc2c(Cl)cc(Cl)cc2c2cc(C(F)(F)F)ccc12` (stereo not drawn) it was -81.2% (active); in that of `COc1ccc(/C(=C\c2ccc3c(c2)OCO3)C(=O)Nc2nc3ccccc3s2)cc1`, 91.9% (inactive).
Still for that read-out and setting: the figure for `Nc1ccc(N(O)/C=C2\C=CC=CC2=O)cc1N` is 62.5% (inactive); for `Fc1[nH]nc2ccc([C@@H]3Nc4ccc5[nH]ncc5c4[C@H]4C5CCC(C5)[C@@H]34)cc12` (stereo partly drawn) it is 51.3% (inactive); for `Cc1c(-c2ccc(-c3ccccc3F)cc2)nc2ccc(F)cc2c1C(=O)O` it is 35.8% (inactive).
On the same count and under the same terms, in the case of `C=C(C)[C@@H]1CC[C@]2(C)[C@H](CC=C3[C@@H]4C[C@](C)(C(=O)N5CCN(C)CC5)CC[C@]4(C)CC[C@]32C)[C@@]1(C)CCC#N` it was 66.1% (inactive); in that of `CNCc1cccc2c1OCCOCCOCCC(C)S(=O)(=O)c1ccc(cc1)-c1cnc(N)c(n1)C(=O)N2` (stereo not drawn), 44.4% (inactive).

The next experiment concerns TK-10 renal. Described as above. The conditions noted are these: 10 µM unless noted.
With `CCc1oc2ccccc2c1C(=O)c1cc(I)c(O)c(I)c1`, the growth is 87.7% (inactive).
For `COc1cccc2nc(Nc3cccc(NC(=O)c4cc(N5CCOCC5)cc(C(F)(F)F)c4)c3)ccc12`, the growth is 65.9% (inactive).
With `FC(F)(F)c1ccc(/C=N/Nc2nnc3n2N=C(c2ccc(Cl)cc2)CS3)cc1`, the growth was 53.1% (inactive).
On the same count and under the same terms, the figure for `Nc1nc2ccc([C@@H]3Nc4ccc5[nH]ncc5c4[C@H]4[C@H]5CCC(C5)[C@H]43)cc2s1` is 46.3% (inactive).
As to `C/C=C(\C)C(C(=O)NC1CCCCC1)N(C(=O)C1CCc2cc(F)ccc2O1)c1ccc([N+](=O)[O-])cc1` (stereo not drawn), the growth is 89.9% (inactive).
The same measure, in the same setting: in the case of `COc1cc(C2Nc3ccccc3S2)cc(CN2CCOCC2)c1O` (stereo not drawn) it was 84.7% (inactive).
Still for that read-out and setting: in the case of `C#CCNC(=S)N/N=C(\C)c1ccccn1` it was 50.9% (inactive); in that of `COc1cc2nccc(Oc3ccc(NC(=O)C4(C(=O)Nc5c(F)cc(F)cc5F)CC4)cc3)c2cc1Oc1ccc(N)cn1`, 84.5% (inactive).
Same read-out and setting: the figure for `COc1ccc2c(c1)CCCC21C(=O)Nc2ccccc21` (stereo not drawn) is 95.4% (inactive); for `CCCCCCCCCC1=NC(C)(C)CN1C(C)(C)CO` it is 97.7% (inactive); for `CCN(CC)CCCC(C)Nc1cnc(C(=O)Nc2cc(C)cc3cccnc23)cn1` (stereo not drawn) it is 86.9% (inactive).
As for `C/C(CC(=O)NNc1ccc([N+](=O)[O-])cc1)=N\Nc1ccc([N+](=O)[O-])cc1`, the growth was 93.4% (inactive).
Same read-out and setting: in the case of `COc1ccc2c(c1)CCCC21C(=O)Nc2c(Cl)cccc21` (stereo not drawn) it was 95.4% (inactive); in that of `CCN(CC)CCCNc1cccc2c(C)cc(OC)nc12`, 96.3% (inactive).
Turning to `Cc1nn(-c2ccc(Cl)cc2)c(=O)n1CCN1CCOCC1`, the growth was 64.4% (inactive).
Consider `CCN(C(=O)Nc1cccc2ccccc12)c1ccccc1`, for which the growth is 108% (inactive).
Same read-out and setting: in the case of `CCCCCCCCCCC(C(O)c1ccccc1)N1CCCCC1` (stereo not drawn) it was 76.8% (inactive); in that of `CC1CN(CCCOC(=O)Nc2ccc(Cl)cc2)CCN1C(C)(C)C` (stereo not drawn), 99.8% (inactive); in that of `Cc1ccc(/C=C/C(=N/N=C(N)N)c2ccccc2)cc1`, 44% (inactive).
On the same count and under the same terms, the figure for `O=C(Nc1ccc(Br)cc1)Nc1ccccc1Cl` is 125% (inactive); for `CC1C2CCC(C2)C1COCCOCCO` (stereo not drawn) it is 109% (inactive); for `O=C1Cc2c([nH]c3ccc([N+](=O)[O-])cc23)-c2ccccc2N1` it is 12% (inactive).
Still for that read-out and setting: in the case of `CCN(CC)CCCC(C)Nc1cnc(C(=O)Nc2ccc(Cl)c3cccnc23)cn1` (stereo not drawn) it was 57.6% (inactive); in that of `CC(=O)c1nn(-c2ccccc2)/c(=N\N=C\c2coc3ccc(F)cc3c2=O)s1`, 163% (inactive).
On to `Cc1c(O)c(=O)n(-c2ccccc2)n1C`, for which the growth was 112% (inactive).
Same read-out and setting: the figure for `CSC(=S)N/N=C(\C)c1ccccn1` is 41.7% (inactive).
Still for that read-out and setting: the figure for `CN1CCN(Cc2ccc(NC(=O)c3cncc(C#Cc4cnc5cccnn45)c3)cc2C(F)(F)F)CC1` is -4.27% (active).
Regarding `O=C1c2ccccc2C(=O)c2c1oc1ccc3ccccc3c21`, the growth was 169% (inactive).
Still for that read-out and setting: the figure for `CN(C)c1ccc(/C=N/Nc2nnc3n2N=C(c2ccc(Cl)cc2)CS3)cc1` is 92.9% (inactive); for `C#CC[C@@H]1C[C@]2(C)[C@H]3CC=C4[C@H]5CC(C)(C)CC[C@]5(C(=O)NCCCCN)CC[C@@]4(C)[C@]3(C)CC[C@H]2C(C)(C)[C@H]1OC(C)=O` it is -27.5% (active).
Still for that read-out and setting: in the case of `COc1ccc(C(=O)C(CN(C)C)c2ccccc2)cc1` (stereo not drawn) it was 29.5% (inactive); in that of `C#CC[C@@H]1C[C@]2(C)[C@H]3CC=C4[C@H]5[C@@H](C)[C@H](C)CC[C@]5(C(=O)NCCCCCCCCN)CC[C@@]4(C)[C@]3(C)CC[C@H]2C(C)(C)[C@H]1OC(C)=O`, 80.5% (inactive).
Same read-out and setting: the figure for `CCCCNCC(O)c1cc2c(Cl)cc(Cl)cc2c2cc(C(F)(F)F)ccc12` (stereo not drawn) is -88.2% (active); for `COc1ccc(/C(=C\c2ccc3c(c2)OCO3)C(=O)Nc2nc3ccccc3s2)cc1` it is 104% (inactive).
With `Nc1ccc(N(O)/C=C2\C=CC=CC2=O)cc1N`, the growth is 133% (inactive).
Still for that read-out and setting: in the case of `Fc1[nH]nc2ccc([C@@H]3Nc4ccc5[nH]ncc5c4[C@H]4C5CCC(C5)[C@@H]34)cc12` (stereo partly drawn) it was 42.4% (inactive); in that of `Cc1c(-c2ccc(-c3ccccc3F)cc2)nc2ccc(F)cc2c1C(=O)O`, 56% (inactive).
Turning to `C=C(C)[C@@H]1CC[C@]2(C)[C@H](CC=C3[C@@H]4C[C@](C)(C(=O)N5CCN(C)CC5)CC[C@]4(C)CC[C@]32C)[C@@]1(C)CCC#N`, the growth was 75.8% (inactive).
Same read-out and setting: the figure for `CNCc1cccc2c1OCCOCCOCCC(C)S(=O)(=O)c1ccc(cc1)-c1cnc(N)c(n1)C(=O)N2` (stereo not drawn) is 66.8% (inactive).
